ATXN2 expr inh = Primary qHTS for Inhibitors of ATXN expression | HEK-293 ATXN2-luciferase reporter, luminescence, 24 h | Potency, µM (titrated, usually from 57 µM), inactives show at the top dose activity change, negative = inhibition, hits mostly inhibitors | actives 0.72% (n = 360,000) | AID 1745845, 2022; also: % is scaled to controls: 0 for no effect and ±100 for the full control effect; nearly all actives have a fitted effect of over 55% in size
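qHTS (up to 57 uM final) was run with 24 h compound exposure of reporter cells at 37 °C. Each well was multiplexed: SteadyGlo luminescence measured ATXN2-luciferase expression after a fluorogenic Gly-Phe-AFC viability readout (25 uM final).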
Nrf2 ARE act = qHTS of Nrf2 Activators | Potency, µM (series often up to 46.1 µM), inactives show at the highest dose activation, actives largely listed as activators | AREc32 ARE-luciferase reporter (MCF7-derived line), luminescence, 24 h | AID 624171, 2012 | actives 0.31% (n = 410,000); also: % of control where 0% means no effect; nearly all actives have a fitted effect of over 65% in size
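Each well held 1000 AREc32 cells, which were incubated with compound for 24 hr at 37 deg C after overnight attachment, and ARE reporter activity was quantified by firefly luciferase luminescence.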
Nrf2 inh = Nrf2 qHTS screen for inhibitors. A549 ARE-Fluc reporter, luciferase luminescence, 18-24 h. Potency, µM (titrated, usually from 46 µM), for the others: at the highest dose activity change, negative = inhibition, actives largely listed as inhibitors. actives 2.1% (n = 360,000); also: % is scaled to controls: 0 for no effect and ±100 for the full control effect; nearly all actives have a fitted effect of over 60% in size
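A549 ARE_Fluc cells (5000/well, 5% FBS OPTI-MEM) pre-incubated 2 h, then treated with compounds 18-24 h at 37C/5% CO2 in concentration-response. CellTiter-Fluor viability read first; BugLite luciferase luminescence after 15 min at room temperature gives Nrf2 activity.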
S2 tox = Viability Counterscreen for Primary qHTS for Inhibitors of ATXN expression | S2 cells (HEK-293 line with an ATXN2-luciferase reporter) viability, CellTiter-Fluor protease fluorescence, 24 h | Potency, µM (highest dose often 56.7 µM), usual class: cytotoxic | actives 0.49% (n = 400,000) | AID 651635, 2014; also: nearly all actives have a fitted effect of over 40% in size
A549 tox = Nrf2 qHTS screen for inhibitors: counterscreen for cytotoxicity. actives 0.16% (n = 390,000). AID 504648, 2011. A549 ARE-Fluc cells, CellTiter-Fluor viability, 18-24 h. Potency, µM (highest dose often 46 µM), inactives show at the top dose activity change, negative = cytotoxicity, actives largely listed as inhibitors; also: % is scaled to controls: 0 for no effect and ±100 for the full control effect
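A549 ARE-Fluc cells in 5% FBS OPTI-MEM, 5000 cells/well, rested 2 h then exposed to compounds in concentration-response for 18-24 h at 37 °C. Viability by CellTiter-Fluor fluorescence (Ex 405/Em 525) after 30 min; luciferase luminescence (BugLite, 15 min, RT) read afterwards.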
Active calls of the source: *; i = inactive; ? = inconclusive; · = no result shown; [ ] = dose if it differs, or a comment. In the library only some 2.9% were active in any assay of this set; here they are far more common. Calls follow the shape of the dose curve; as a rule, active = well fitted curve in the direction sought with a large enough effect; inconclusive = small, poorly fitted or top-dose-only effect, or another doubt; inactive = no such curve, though single readings can be large; an effect the other way counts as inactive or inconclusive. Potency is read from the fitted curve at half-maximal effect.

SMILES	ATXN2 expr inh	Nrf2 ARE act	Nrf2 inh	S2 tox	A549 tox
Cc1ccc(NC(=O)CN(C)S(=O)(=O)c2cccc3nsnc23)cc1Cl	-1%	2%	18µM*	i	2%
COc1ccccc1CNC(=O)C1CCCN(c2nnc(C)c3c(C)n(-c4ccccc4)nc23)C1 (stereo unspecified)	-10%	4%	-35%	?	-7%
O=C(O)COc1c(F)c(F)c(C(F)(F)F)c(F)c1F	7%	0%	-10%	i	-6%
CN(C)c1ccc(C(=O)C=Cc2ccc([N+](=O)[O-])cc2)cc1	·	0%	·	i	·
COc1cccc(-c2nc(SCC(=O)NC3CCCC3)c(-c3ccc(C)cc3)[nH]2)c1	·	-2%	?	·	?
COc1cc(NC(=O)CNc2cccc(S(=O)(=O)N3CCCC3)c2)cc(OC)c1	-14%	-1%	?	i	-12%
CCc1ccc(S(=O)(=O)Nc2ccc3c(c2)n(C)c(=O)c(=O)n3C)cc1	9%	-1%	?	i	-1%
O=C(CNc1ccc(Br)cc1)Nc1ccc(S(=O)(=O)N2CCCC2)cc1	-17%	0%	-20%	?	-5%
CCOC(=O)C1CCN(C(=O)COC(=O)c2cc([N+](=O)[O-])ccc2N2CCOCC2)CC1	-7%	0%	1%	i	-17%
CC1(C)O[C@@H]2C[C@H]3[C@@H]4CCC5=CC(=O)C=C[C@]5(C)[C@@]4(F)[C@@H](O)C[C@]3(C)[C@]2(C(=O)CO)O1	3%	0%	0.0041µM*	i	-1%
O=C1[C@H](Cc2ccccc2)NCCCC[C@H](c2ccc(Cl)cc2)N1Cc1ccccc1	?	7%	?	i	?
O=C(Nc1ccccc1C(=O)O)c1ccc(Br)c(S(=O)(=O)NCc2ccccc2)c1	-20%	0%	-3%	i	-3%
Cc1ccc(C(=O)C(C(=O)/C=C/c2ccccc2)=C2SCCCS2)cc1	13µM*	-1%	26µM*	·	?
Cn1c2c(c3cc([N+](=O)[O-])ccc31)CCCC2	-2%	0%	-12%	i	11%
O=C(c1ccc(Cl)c(Cl)c1)N1CCC(=O)N(C(COCc2cccc(C(F)(F)F)c2)Cc2ccccc2)CC1 (stereo unspecified)	?	-4%	21µM*	?	?
Cc1ccc(-c2n[nH]c(=S)n2/N=C/C=C/c2ccccc2[N+](=O)[O-])cc1	1%	?	-18%	i	-16%
O=C(NCCCNCc1ccccc1)/C(=N\O)c1ccccc1	-3%	4%	10%	i	17%
CC(Nc1ncnc2c1cnn2-c1cccc(Cl)c1)c1ccccc1 (stereo unspecified)	-31%	-1%	·	?	-16%
Cc1nc(N2CCOCC2)c2c(C)c(C(=O)Nc3ccccc3Cl)sc2n1	-20%	0%	3%	?	0%
CN(CC(=O)Nc1ccc(Cl)cc1)C(=O)c1cccc(S(=O)(=O)NCc2ccccc2)c1	-16%	6%	-3%	i	1%
CCCCC(CC)CN=C(N)NC(N)=NCCCCCCN=C(N)NC(N)=NCC(CC)CCCC (stereo unspecified)	10µM*	-4%	?	13µM*	?
Cc1cc(C)c(-c2csc(NC(=O)C3=NN(c4ccccc4)C(=O)CC3)n2)c(C)c1	·	7%	?	?	-12%
COc1ccc(C2C=C(c3ccccc3)Nc3nc(NS(=O)(=O)c4ccc(C)cc4)nn32)cc1 (stereo unspecified)	7%	-1%	18µM*	·	-1%
COc1ccc(NC(=S)N2CCN(C(=O)c3ccco3)CC2)c(OC)c1	2%	0%	-2%	i	-4%
CC(C)(C)Cn1c(N)nc2ccc(-c3[nH]c(C(C)(C)C)nc3-c3ccc(F)cc3)nc21	27µM*	·	·	·	·
SMILES	ATXN2 expr inh	Nrf2 ARE act	Nrf2 inh	S2 tox	A549 tox
CN1CCN(C(=O)CN2C(=O)COc3ccc(S(=O)(=O)N4CCOCC4)cc32)CC1	3%	1%	11%	i	-2%
Cc1cc(C)nc(SC2=CS(=O)(=O)c3ccccc32)n1	?	?	?	?	-15%
Cc1ccc(C)c(NS(=O)(=O)c2cc3c(cc2Cl)NC(=O)CO3)c1	12%	-1%	23µM*	i	?
CCCCOc1cccc(C(=O)Nc2cc(NC(=O)c3ccco3)ccc2OC)c1	?	4%	23µM*	?	-11%
CC1CCc2cc(F)cc3c(O)c(C(=O)NCC4CCCO4)c(=O)n1c23 (stereo unspecified)	-14%	-1%	16µM*	i	-7%
CCCC(=O)OCCNc1cc(Sc2nccn2C)c2nonc2c1[N+](=O)[O-]	20µM*	7%	7%	·	-18%
O=C(c1cc(COc2ccc3ncccc3c2)on1)N1CCC[C@H]1CO	11%	2%	9.2µM*	?	-20%
Cc1ccc2c(c1)/C(=C/c1ccccc1)C(=O)N2	0%	?	-8%	i	0%
O=C(N/N=C/C(Br)=C/c1ccccc1)c1n[nH]c2c1CCC2	-5%	22µM*	-10%	i	-8%
CCOc1ccc(-c2nnc(SCC(=O)c3ccc(F)cc3)n2-c2ccccc2)cc1	·	0%	-16%	·	9%
CN(C)CCCNc1cc(O)c2ncccc2c1	20µM*	-4%	5.2µM*	?	10µM*
CC12CCC(=O)C=C1CCC1C2C(=O)CC2(C)C1CCC2(O)C(=O)CO (stereo unspecified)	-6%	0%	6%	i	1%
COc1ccc(-c2nn3c(-c4cc(-c5ccccc5)n[nH]4)nnc3s2)cc1	·	·	23µM*	·	-16%
c1ccc(CN2CCN(c3ncccn3)CC2)cc1	-2%	0%	0%	i	5%
CCCCCc1ccc(OCCCC[n+]2ccc(C)cc2)c(CCCCC)c1	-32%[11.3 µM]	-2%	10µM*	?	-19%
COc1ccc2cc(C(=O)C3CCCN(C(=O)CCc4ccccn4)C3)ccc2c1 (stereo unspecified)	-15%	4%	5%	i	4%
CC(C)C[C@H](NC(=O)c1[nH]cnc1C(=O)Nc1ccc(Cl)cc1)C(=O)OC(C)(C)C	?	-2%	?	28µM*	6%
Cc1ccc(NC(=O)c2ccc(OCc3c(C)noc3C)cc2)c(C)c1	-14%	0%	23µM*	i	-7%
Cc1ccc2nc(NC(=O)c3ccccn3)sc2c1	?	0%	?	?	-2%
O=C(O)CCCCCn1c(O)c(C=C2N=c3ccccc3=N2)sc1=S	20%	?	?	i	-6%

Assay outcomes: PubChem BioAssay, National Center for Advancing Translational Sciences (NCATS)
